HCV inh: inhibitors of hepatitis C virus infection; Huh7.5.1 HCVcc-Cre infection, luciferase reporter, 44 h; Potency, µM (titrated, usually from 41.8 µM), for inactives: at the highest dose activity change, negative = inhibition, hits mostly inhibitors; actives 3.4% (n = 340,000); also: potency is read from the fitted curve at half-maximal effect
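Infectious HCV cell culture screen: compound-treated cells (1,000/well, pre-plated 4 h) are infected with HCVcc-Cre at roughly 0.5 moi and grown 44 h. Infection is quantified by luciferase signal after 15 min substrate incubation at room temperature.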
Sm TGR block: blocks Schistosoma mansoni thioredoxin glutathione reductase | Q962Y6 | purified TGR, DTNB reduction, TNB absorbance 405 nm | Potency, µM (top dose mostly 114 µM), for the others: at the top dose activity change, negative = inhibition, actives largely listed as inhibitors | actives 3% (n = 360,000) | AID 485364; also: potency is read from the fitted curve at half-maximal effect; nearly all actives have a fitted effect of over 60% in size
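TGR 20 nM + NADPH 100 uM (dispensed conc.), cpd preinc 15 min RT; start with NADPH (500 uM addition) then DTNB (15 mM addition). Kinetic TNB absorbance, 405 nm filter. Four-parameter Hill fit across titration.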
VACV Venus inh: inhibitors of vaccinia virus (Venus reporter) | Vaccinia virus Venus reporter expression, fluorescence | Potency, µM (highest dose often 36.5 µM), without a hit: at the top dose activity change, negative = inhibition, hits mostly inhibitors | actives 0.46% (n = 330,000); calls by dose curve; tested in A549 cells; also: potency is read from the fitted curve at half-maximal effect; nearly all actives have a fitted effect of over 30% in size
VACV mCherry inh: inhibitors of vaccinia virus infection (mCherry reporter signal); Vaccinia virus mCherry reporter infection, fluorescence; Potency, µM (highest dose often 36.5 µM), for inactives: at the highest dose activity change, negative = inhibition, most hits filed as inhibitors; actives 0.63% (n = 310,000); AID 720579; calls by dose curve; tested in A549 cells; also: potency is read from the fitted curve at half-maximal effect; nearly all actives have a fitted effect of over 35% in size
FMDV antiviral: antivirals against foot and mouth disease virus; Potency, µM (titrated, usually from 57.9 µM), for the others: top-dose activity change, negative = inhibition, usual class: inhibitors; FMDV antiviral cell-based qHTS; actives 1.2% (n = 410,000); calls by dose curve; tested in HEK293T cells; also: read-out not given here; potency is read from the fitted curve at half-maximal effect; nearly all actives have a fitted effect of over 45% in size
HCMV antiviral: human cytomegalovirus inhibition. HFF cells, HCMV-luciferase reporter, 72 h; stronger effect = lower value. activity change, negative = inhibition, % at 57.5 µM. actives 4.5% (n = 410,000); in the data active = activity change below about -60%; inconclusive = no clear call, values can overlap the other calls; inactive = above about -39%
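HFF cells seeded 16 h at 37C, treated with compounds, infected with luciferase-reporter HCMV at MOI 1 PFU/cell; luciferase read at 72 h post infection, normalized to buffer-only and Salinomycin controls.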
Active calls of the source: *; [ ] = dose if it differs, or a comment. Only some compounds are listed: those with a hit (about 9.3% of all), similar ones and a draw of the others. Unless noted, calls follow the shape of the dose curve; as a rule, active = well fitted curve in the direction sought with a large enough effect; inconclusive = small, poorly fitted or top-dose-only effect, or another doubt; inactive = no such curve, though single readings can be large; an effect the other way counts as inactive or inconclusive. % is scaled to controls: 0 for no effect and ±100 for the full control effect.

Screening COc1ccc(S(=O)(=O)c2c(Nc3c(C)cccc3C)sc(C(=O)c3ccc4c(c3)OCO4)c2N)cc1 returned Sm TGR block -6%, VACV Venus inh inconclusive, VACV mCherry inh inconclusive, FMDV antiviral 11% and HCMV antiviral -87*.
Screening Nc1ccccc1Oc1ccc2ccccc2c1 returned HCV inh inconclusive, Sm TGR block 10%, VACV Venus inh inconclusive, VACV mCherry inh inconclusive, FMDV antiviral 41% and HCMV antiviral 20.
Screening CC(C)CNC(=O)Cn1c(=O)c2c(ncn2CC(C)C)n(Cc2ccccc2)c1=O returned HCV inh 11µM*, Sm TGR block -3%, VACV Venus inh 0%, VACV mCherry inh 0%, FMDV antiviral 18% and HCMV antiviral -67*.
For COCc1c(C(=O)OCc2nc3ccsc3c(=O)[nH]2)oc2ccccc12 the results were HCV inh 3%, Sm TGR block -3%, FMDV antiviral -8% and HCMV antiviral 13.
`C=CCNc1nc(SC)nc2ccsc12` gave HCV inh inconclusive, Sm TGR block -20%, VACV Venus inh -9%, FMDV antiviral -21% and HCMV antiviral -24.
CC(=O)N/C(=C/c1ccc2c(c1)OCO2)C(=O)NC(Cc1ccccc1)C(=O)O (stereo not given) was read as HCV inh 21%, VACV Venus inh -10%, VACV mCherry inh -4%, FMDV antiviral -7% and HCMV antiviral -8.
O=[N+]([O-])c1ccc(Sc2cccc3cccnc23)c2cccnc12 was read as HCV inh 10µM*, Sm TGR block 1%, FMDV antiviral inconclusive and HCMV antiviral -101*.
CCOC(=O)/C(=C/c1c(C)n(C)c2ccc([N+](=O)[O-])cc12)C(C)=O was read as HCV inh inconclusive, Sm TGR block -12%, VACV Venus inh -6%, VACV mCherry inh inactive, FMDV antiviral 13µM* and HCMV antiviral -85*.
Screening COc1ccc(NC(=O)CSc2nnc(-c3ccccc3Cl)n2Cc2ccco2)c(OC)c1 returned HCV inh -21%, Sm TGR block 35µM*, VACV Venus inh -21%, FMDV antiviral -23% and HCMV antiviral 39.
For CNC(=O)Oc1ccc(-c2cn3cc(C)ccc3n2)cc1 the results were HCV inh inconclusive, Sm TGR block -3%, VACV Venus inh -10%, VACV mCherry inh -29%, FMDV antiviral 13µM* and HCMV antiviral -24.
COc1ccc(Cc2noc(CN3CCN(c4ccc(Cl)cn4)CC3)n2)cc1OC was read as HCV inh inconclusive, VACV Venus inh inconclusive, VACV mCherry inh -16%, FMDV antiviral 13µM* and HCMV antiviral -32.
Cc1cc(C)n(-c2nc3c(c(=O)[nH]c(=O)n3C)n2CCc2ccccc2)n1 was read as HCV inh 3%, Sm TGR block 5%, VACV Venus inh inconclusive, VACV mCherry inh inconclusive, FMDV antiviral 0% and HCMV antiviral 8.
`FC(F)(F)c1nc2ccccc2c2nc3ccccc3n12` gave HCV inh 14%, Sm TGR block -9%, VACV Venus inh 6%, VACV mCherry inh inactive, FMDV antiviral 11% and HCMV antiviral 9.
`CC1=CC(C)(C(Cl)(Cl)Cl)C(C)=CC1=NO` (stereo not given) gave VACV Venus inh -25%, VACV mCherry inh -9%, FMDV antiviral -27% and HCMV antiviral -69*.
Screening CCC(=O)N1CCCc2cc(S(=O)(=O)N3CCCc4ccccc43)ccc21 returned HCV inh 10µM*, Sm TGR block 6%, VACV Venus inh inconclusive, VACV mCherry inh -14%, FMDV antiviral inconclusive and HCMV antiviral -38.
`CC1CCC2(CC1)NC(=O)N(CC(=O)Nc1cccc(C#N)c1)C2=O` (stereo not given) gave HCV inh 7%, Sm TGR block 5%, FMDV antiviral -3% and HCMV antiviral 7.
Cc1cc(C)c2nc3nc(C)c(C)cc3c(N)c2c1 was read as HCV inh -30%, VACV Venus inh inconclusive, VACV mCherry inh inconclusive, FMDV antiviral -13% and HCMV antiviral -99*.
CC(CCCN(C)C)C(Cc1ccccc1)c1ccccc1 (stereo not given) was read as HCV inh inconclusive, VACV Venus inh -16%, VACV mCherry inh -24%, FMDV antiviral -17% and HCMV antiviral -78*.
`Cc1cccc(C)c1N/C=C/c1onc(C)c1[N+](=O)[O-]` gave HCV inh 24%, Sm TGR block 89µM*, VACV Venus inh -7%, FMDV antiviral 0% and HCMV antiviral -15.
O=C(Nc1ccc([N+](=O)[O-])cc1)Nc1nc(-c2ccc(Cl)s2)cs1 was read as HCV inh inconclusive, Sm TGR block -14%, VACV Venus inh 5.6µM*, VACV mCherry inh inconclusive, FMDV antiviral inconclusive and HCMV antiviral -100*.
COc1ccccc1NC(=O)CSc1nc(-c2cccc(Cl)c2)nc2c1Cc1c(CO)cnc(C)c1O2 was read as Sm TGR block 20µM*, VACV Venus inh -11%, VACV mCherry inh -8%, FMDV antiviral -25% and HCMV antiviral -9.
Screening N#CC(c1ccccc1)c1ccc2c(C(F)(F)F)cc(C(F)(F)F)nc2n1 (stereo not given) returned HCV inh -19%, Sm TGR block 24%, VACV Venus inh 1%, VACV mCherry inh -13%[1.46 µM], FMDV antiviral inconclusive and HCMV antiviral -104*.
CC1Cc2ccccc2N1C(=O)COC(=O)c1cc(Br)ccc1O (stereo not given) was read as HCV inh inconclusive, Sm TGR block -10%, VACV Venus inh -3%, VACV mCherry inh -23%, FMDV antiviral -23% and HCMV antiviral -18.
Screening N#C/C(=N\Nc1ccc(Cl)c(Cl)c1)C(=O)C1CC1 returned HCV inh inconclusive, Sm TGR block 12%, VACV Venus inh inconclusive, VACV mCherry inh -29%, FMDV antiviral -9% and HCMV antiviral -100*.
O=C(CSc1ccc(-c2cccnc2)nn1)Nc1ccc(F)cc1F was read as HCV inh -9%, Sm TGR block 7.1µM*, VACV Venus inh -16%, VACV mCherry inh -21%, FMDV antiviral -27% and HCMV antiviral -35.
Screening CCCNc1nc(C)cc(-c2cc(C(=O)Nc3ccccc3)on2)n1 returned HCV inh inconclusive, VACV Venus inh -25%, VACV mCherry inh -27%, FMDV antiviral 15% and HCMV antiviral 49.
For CCCCN(CC)c1nc(-c2ccncc2)nc2ccccc12 the results were HCV inh 5.6µM*, Sm TGR block -11%, VACV Venus inh -26%, VACV mCherry inh -28%, FMDV antiviral 25µM* and HCMV antiviral -95*.
O=C(CSc1nnc2ccccn12)NC(=O)c1cccc([N+](=O)[O-])c1 was read as HCV inh 5%, VACV Venus inh 2%, VACV mCherry inh inactive, FMDV antiviral -11% and HCMV antiviral -28.
